Data taken from PubChem BioAssay AID540351 (The Scripps Research Institute Molecular Screening Center, 2011).
Unmarked numbers belong to inactive results. No rule for the calls is given here.

Test system: Imidazoline I2
Assay: selectivity profiling over binding targets, CYP450 – biochemical, Ricerca HitProfilingScreen, selectivity assay for S1P3 agonist project, profiling panel (AID 540351)
Conditions: Ricerca receptor/enzyme binding panel plus CYP450, Central, at 30 µM, active compounds read high

Q: Which inhibition does the source give for `O=C(c1cc(C2CC2)on1)N(C1CCCCC1)C1CCCCC1` here?
A: Its inhibition is 23%.
